The list is not random: actives were taken first. Their share in the collection is about 1.2%.
CtBP-E1A blk – inhibitors of CtBP/E1A interaction. actives 0.49% (n = 340,000). AID 651724. AlphaScreen GST-E1A/His-CtBP binding, 1536-well; active compounds read low. activity change, % (no concentration beside the values)
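Protein mix (5X: 125 nM each GST-E1A, His-CtBP) was incubated with pinned compound 2 h at 37 deg C in dark, in 50 mM Tris pH 8.0 buffer with 300 mM NaCl. Glutathione donor and nickel acceptor beads followed; AlphaScreen signal read after 1 h.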
CCT modulator – changes cytosolic chaperonin activity. purified chaperonin ATPase assay, HTRF ADP detection, 30 min. activity change, % (test concentration not listed), hits read low. AID 651819. actives 0.3% (n = 360,000); in the data active means activity change below about -30%
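We incubate TRiC, 40 or 20 nM final, with library compounds at 76 uM and 10 uM ATP for 30 min at 37 °C. ADP formed is detected with Transcreener HTRF reagents after 30 min at room temperature.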
Akt phos inh – Akt phosphorylation inhibition; activity change, % for hits at 50 µM; AID 651550; actives 0.32% (n = 360,000); Neuro2A IGF-stimulated pAkt S473 HTRF, 20 min; active compounds read low; in the data active means activity change below about -80%; inconclusive means mostly about -51% to -80%
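Single-point screen (50 µM final compound) in Neuro2A cells stimulated 20 min with 6 nM IGF at 37 deg C. After lysis, Ser473-phosphorylated Akt read by HTRF (ex 330 nm, em 615/665 nm) as the 665/615 ratio.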
Six1-Eya2 inh – blocks human Six1 binding to Eya2. Q15475+O00167. AlphaScreen GST-Six1/His-Eya2 binding, biochemical; active compounds read low. activity change, % (no concentration beside the values). actives 0.56% (n = 360,000). AID 651725
Target sequence (O00167 whole entry, looked up): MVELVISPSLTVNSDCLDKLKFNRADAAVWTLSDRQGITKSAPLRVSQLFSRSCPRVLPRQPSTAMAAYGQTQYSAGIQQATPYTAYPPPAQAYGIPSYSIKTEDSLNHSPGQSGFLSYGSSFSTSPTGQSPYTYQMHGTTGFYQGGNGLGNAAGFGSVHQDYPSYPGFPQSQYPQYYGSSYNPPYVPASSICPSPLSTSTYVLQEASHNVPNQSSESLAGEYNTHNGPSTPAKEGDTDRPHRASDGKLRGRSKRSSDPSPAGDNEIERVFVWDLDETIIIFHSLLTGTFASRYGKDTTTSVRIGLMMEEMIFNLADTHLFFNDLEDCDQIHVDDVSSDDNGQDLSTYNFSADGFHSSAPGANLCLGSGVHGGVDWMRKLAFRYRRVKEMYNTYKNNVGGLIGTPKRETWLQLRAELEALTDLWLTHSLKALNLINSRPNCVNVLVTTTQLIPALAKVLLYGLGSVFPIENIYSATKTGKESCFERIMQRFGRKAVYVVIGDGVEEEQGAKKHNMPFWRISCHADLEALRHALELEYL
Target sequence (Q15475 whole entry, looked up): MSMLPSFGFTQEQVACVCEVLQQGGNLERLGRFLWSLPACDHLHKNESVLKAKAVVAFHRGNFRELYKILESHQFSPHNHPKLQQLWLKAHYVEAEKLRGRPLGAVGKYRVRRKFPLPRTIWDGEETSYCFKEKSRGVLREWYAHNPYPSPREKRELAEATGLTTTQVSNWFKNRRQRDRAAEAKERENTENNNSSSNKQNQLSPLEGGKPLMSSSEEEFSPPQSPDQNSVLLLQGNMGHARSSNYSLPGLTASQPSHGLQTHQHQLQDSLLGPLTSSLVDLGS
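AlphaScreen with GST-Six1 and His-Eya2 (5X mix: 250 nM and 500 nM), glutathione donor and nickel acceptor beads; buffer 50 mM Tris pH 8.0, 300 mM NaCl, 1 mM TCEP; 1 h at 37 C in the dark.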
Each line names hits and unclear results; the compound was inactive in the other large screens. Unless noted, no stated cut-off is given here; in the data, active means activity change below about -65%; inconclusive means mostly about -30% to -63%; inactive means weaker than that.

Nc1ncnc(Oc2cccc3cccnc23)c1[N+](=O)[O-]	Six1-Eya2 inh -67
CCCCCCNc1cc2n(c(=O)n1)CCc1cc(OC)c(OC)cc1-2	CtBP-E1A blk -81, Six1-Eya2 inh -71
CN(C)S(=O)(=O)c1ccc(Cl)c(NC(=O)COC(=O)/C=C/c2ccco2)c1	none
CCCCCc1c(C)[nH]c2nc3ccccc3n2c1=O	none
COc1ccc(CCNc2c3ccccc3nc3ccccc23)cc1OC	none
CCN(CC)CCN1C(=O)C2C(C(=O)Nc3cc(C)cc(C)c3)C3C=CC2(O3)C1C(=O)NC1CCCCC1 (stereo not given)	none
CCN(CC)c1ccc(/C=N/NC(=O)c2c(Cl)cnn2C)c(O)c1	CtBP-E1A blk -91, Six1-Eya2 inh -90
Cc1cc(Cl)c2oc(C(=O)N3CCOCC3)c(C)c2c1	CCT modulator -35
CCOC(=O)N1CCN(c2nc(SC)nc3sc4c(c23)CC(C)(C)OC4)CC1	Akt phos inh -86%
CCC(CCNC(=O)c1ccccc1)(CCNC(=O)c1ccccc1)[N+](=O)[O-]	none
Cc1ccc(CNC(=O)c2nn(C)c(C)c2[N+](=O)[O-])cc1	none
CCn1c(Cc2ccccc2)nnc1SCC(=O)N1CCCCC1	Akt phos inh -105.6%
Cc1cc(C)nc(NC(=O)Cc2ccc([N+](=O)[O-])cc2)c1	CCT modulator -34
O=CN/N=C/c1c(O)ccc2ccccc12	Six1-Eya2 inh -90.8 (no result: CtBP-E1A blk)
O=[N+]([O-])c1ccc(N2CCN(C(=S)NC3CCCCC3)CC2)cc1	Akt phos inh -112%
CC(Oc1ccccc1)C(=O)Nc1nc(-c2ccccn2)cs1 (stereo not given)	CtBP-E1A blk -87, Six1-Eya2 inh -68
COc1cccc(-c2ncc3ccccc3c2COC(=O)c2ccco2)c1	none
COc1ccc(NC(=O)c2cc3c(=O)n(C)c4ccccc4c3n2C)cc1OC	CCT modulator -32
COc1cccc(-c2coc3c(C)c4oc(=O)c(CC(=O)O)c(C)c4cc23)c1	none
c1ccc2[nH]c(CN3CCOCC3)nc2c1	none
CCN(CC)S(=O)(=O)c1ccc(Cl)c(C(=O)Nc2nncs2)c1	Akt phos inh -102.7%
O=C(Cc1ccc(F)cc1)NCCS(=O)(=O)N1CCN(c2cccc(Cl)c2)CC1	none
C/C(CC(C)C)=N/Nc1ccc([N+](=O)[O-])cc1[N+](=O)[O-]	Six1-Eya2 inh inconclusive (no result: CtBP-E1A blk)
COc1cc(C(=O)Oc2c(CN3CCOCC3)cc(Cl)c3cccnc23)cc(OC)c1OC	CtBP-E1A blk -92, Six1-Eya2 inh -92
COC(=O)C1C(O)=C(C=Nc2cccc3ccccc23)C(=O)CC1(C)C (stereo not given)	none
COC(=O)c1ccccc1NC(=O)COC(=O)Cc1ccc(S(=O)(=O)N2CCOCC2)s1	none
Cc1cc([N+](=O)[O-])cc(/C=N\NC(=O)C2COc3ccccc3O2)c1O (stereo not given)	CtBP-E1A blk -71.8, Six1-Eya2 inh -86.9
Cc1cccc(-n2c(SCC(=O)N3CCCC3)nc3n[nH]c(C)c3c2=N)c1	Akt phos inh -104%
COCCCNCCOCCOc1ccc(C)cc1[N+](=O)[O-]	CCT modulator -39.7
NN(CCO)C(=S)Nc1ccc(Cl)cc1	none
COc1ccc(N/C=C/C(=O)C(F)(F)F)cc1	none
O=C(N/N=C/c1cc(Cl)ccc1O)c1ccncc1	CtBP-E1A blk -95, Six1-Eya2 inh -92
CC(=O)N1CN(CCCn2ccnc2)Cc2c1sc1c2CCCC1	none
COc1cc2c(cc1OC)-c1cc(NC3CC3)nc(=O)n1CC2	CtBP-E1A blk inconclusive, Six1-Eya2 inh inconclusive
CS(=O)(=O)c1ccc2nc(NC(=O)c3ccc(Cl)cc3)sc2c1	none
CC(=O)Nc1ccc(NC(=O)CSc2nnc(-c3ccco3)o2)cc1	none
O=C(c1ccc(N2C(=O)CCC2=O)cc1)N1CCCSC1=Nc1ccccc1	none
C/C(=N/NC(=O)c1ccncc1)c1cc2ccc(O)cc2oc1=O	Six1-Eya2 inh -85
COc1ccc(C(=O)COC(=O)CN2CC(=O)Oc3ccccc32)cc1Br	CtBP-E1A blk -93, Six1-Eya2 inh -93
Cc1ccc(NC(=O)CSCc2c(C)noc2C)cc1C	CCT modulator -44
O=S1(=O)C=C(Sc2nc3ccccc3s2)c2ccccc21	Akt phos inh -107.8%
CCC1Sc2ccc(S(=O)(=O)Nc3ccc(OC)c(OC)c3)cc2NC1=O (stereo not given)	CCT modulator -34.7
COc1cccc2c(=O)cc(C)n(CC(=O)Nc3ccc(C)c(C)c3)c12	CtBP-E1A blk -70, Six1-Eya2 inh -94
Cc1cc(C)n(-c2ccc(C(=O)Nc3cccc(S(=O)(=O)N(C)C)c3)cc2)n1	CtBP-E1A blk inconclusive, Six1-Eya2 inh inconclusive
Cc1nn(Cc2ccccc2)c(C)c1NC(=O)CSc1nc(C2CC2)nc2c1cnn2-c1ccccc1	Akt phos inh -114%
CCOc1ccc(Nc2cc3n(c(=O)n2)CCc2cc(OC)c(OC)cc2-3)cc1	Six1-Eya2 inh -84

Screening data: PubChem, National Center for Advancing Translational Sciences (NCATS)
